Results: PubChem BioAssay AID624483 (NMMLSC, 2012)
Out of some 360,000 compounds screened, about 11,000 (3.1%) were called active. Another 2% or so got no clear call; they are omitted. Only a selection was taken, and actives are over-represented in it overall. Unmarked numbers belong to inactive results. Cut-off read from the data, not from the text of the source: active = fluorescence intensity above about 16000; inconclusive = no clear call, values can overlap the other calls; inactive = below that.

assay: counter-screen for toxin protease inhibitors: compound fluorescence, primary screen, artefact control for toxin protease inhibitor project, biochemical, multiplex microsphere, HTS (AID 624483); conditions: compound autofluorescence counterscreen, microsphere flow cytometry; hits give high values

Row | SMILES | fluorescence intensity
1 | CC(=O)c1cccc(-c2cnc3c(NC=O)cc(-c4ccccc4Oc4ccccc4)cn23)c1 | 2970
2 | O=C(C1CCCO1)N(Cc1ccccc1)c1ccccc1 (centres undefined) | 16100 (active)
3 | Cc1cc(C)n(-c2c(F)c(F)c(COC(=O)c3ccccc3)c(F)c2F)n1 | 3060
4 | COc1ccc(NC(=S)N2N=CCC2c2ccccc2)cc1 (centres undefined) | 22400 (active)
5 | CN1C(=O)C2(OCCCO2)c2cc(Cl)ccc21 | 3420
6 | O=C1NC(O)CCN1C1CC(O)C(CO)O1 (centres undefined) | 6570
7 | CC(C)Cc1ccc(-c2cc3nc(NCc4cccc(Cl)c4)ccn3n2)cc1 | 3700
8 | CCOc1ccc(C(=O)Nc2ccc(S(=O)(=O)Nc3cc(C)on3)cc2)cc1 | 3660
9 | Cc1nc2nc(C)c(CCC(=O)N3CCC4(CC3)OCCO4)c(C)n2n1 | 8020
10 | CC(C)(C)Nc1c(N)c(=O)oc2ccccc12 | 17700 (active)
11 | CCOC(=O)N1C(=O)C[C@](Sc2ccc(C)cc2)(C(=O)OC)[C@H]1c1ccccc1 | 5390
12 | Cc1cccc(Nc2ccccc2C(=O)NCc2ccco2)c1C | 3190
13 | CNc1cncc(-c2cccc(C(=O)N3CCOCC3)c2)n1 | 3830
14 | COc1ccc(-c2[nH][nH]c(=O)c2NC(=O)c2ccc([N+](=O)[O-])cc2)cc1 | 4210
15 | CCc1nc2c(OCc3ccc(C(=O)OC)cc3)cccn2c1N(C)C(=O)C(C)C | 3990
16 | Cc1nnc(Sc2nc3c(c(=O)[nH]c(=O)n3C)n2Cc2ccccc2)s1 | 5620
17 | N[C@@H](Cc1c[nH]c2ccccc12)c1nnc(SCc2c(F)cccc2Cl)o1 | 22800 (active)
18 | CCN(CC(=O)NCCc1ccccc1)S(=O)(=O)c1ccc(C)cc1 | 2180
19 | Cc1cccnc1C(NC(=O)C1CCN(Cc2ccc(Cl)c(Cl)c2)CC1)c1ccc(Cl)cc1 (centres undefined) | 3480
20 | CCOC(=O)[C@]12CCCC=C1N(Cc1ccc3c(c1)OCO3)C(=O)[C@H](CC(=O)N1CCN(C(=O)c3ccco3)CC1)C2 | 3930
21 | CC1C(=O)N(Cc2cn(Cc3ccco3)nn2)CCS(=O)(=O)N1Cc1ccc(-c2cccc(CO)c2)cc1 (centres undefined) | 3680
22 | Cc1ccc(S(=O)(=O)N2CCN(C)CC2)cc1C(=O)NC1CCCCC1 | 4410
23 | Cc1ccccc1OCC(=O)NCC(=O)OCC(=O)c1ccc2ccccc2c1 | 10600
24 | Cc1cccc(C)c1NC(=O)CN1CCN(c2ccc(F)cc2)CC1 | 5760

Row | SMILES | fluorescence intensity
25 | COc1cccc(CNC(=O)c2cccnc2Sc2ccc(Cl)cc2)c1 | 5920
26 | O=C(COC(=O)CCc1nc2ccccc2c(=O)[nH]1)Nc1ccc(N2CCOCC2)cc1 | 4110
27 | CCC1(C)N(O)C(C)(C)C(c2ccc(OC)cc2)=[N+]1[O-] (centres undefined) | 5620
28 | O=C(OCCN1C(=O)c2ccccc2C1=O)Oc1ccccc1 | 4060
29 | COc1ccc(OC(C)C(=O)Nc2cccnc2)cc1 (centres undefined) | 23000 (active)
30 | Cc1nc(CC(=O)NNS(=O)(=O)c2ccc(F)c(Cl)c2)cs1 | 2630
31 | Cc1ccc(C(=O)N(CN2CCCC2=O)c2ccc(F)cc2)cc1 | 24000 (active)
32 | O=C(Nc1ccc(Cl)cc1)c1cc2nc(C3CC3)cc(C(F)(F)F)n2n1 | 11300
33 | OC[C@@H]1CN(Cc2ccc(F)cc2)C[C@H](n2cnc3c(NC4CCCC4)ncnc32)O1 | 3760
34 | Cc1noc(C)c1CSc1nnc2ccc3ccccc3n12 | 23000 (active)
35 | O=C(CSCc1ccccc1Cl)NNC(=O)c1ccccc1 | 18500 (active)
36 | CC(=O)c1cccc(NC(=O)c2cc(C)nn2-c2ccccc2)c1 | 3940
37 | C=CCn1c(CNC(=O)c2ccco2)nnc1SCC(=O)c1ccc(OC)cc1 | 3770
38 | CC1(Cc2cccc(C#N)c2)C(=O)Nc2ccc(-c3cccc(C(F)(F)F)c3)cc21 (centres undefined) | 2910
39 | CCOc1ccc(-n2c(O)c(/C=N/Nc3nc(C)cc(C)n3)c3ccccc3c2=O)cc1 | 4560
40 | COc1ccc(CN(Cc2ccco2)S(=O)(=O)c2ccc(S(=O)(=O)N3CCCC3)cc2)cc1 | 23600 (active)
41 | O=C(COC(=O)c1ccc(F)c(S(=O)(=O)N2CCOCC2)c1)NCc1ccc2c(c1)OCO2 | 3750
42 | CCOc1ccc(N=Cc2c(O)n(-c3cccc(C)n3)c(=O)c3ccccc23)cc1 | 20300 (active)
43 | COc1ccc(NC(C)=O)cc1NC(=O)CN1CCN(C2c3ccccc3-c3ccccc32)CC1 | 4260
44 | N#C/C(=C\c1cccnc1)C(=O)Nc1ccc(SC(F)F)cc1 | 3830
45 | CCOc1ccc(NC(=O)CN(C)C(=O)CCSc2ccc(F)cc2)cc1OCC | 3520
46 | Cc1noc(NS(=O)(=O)c2ccc(N3CC(O)=C(c4ccccc4)C3=N)cc2)c1C | 2440
47 | COC(=O)c1ccc(OCC(=O)NC(C)(C)C)cc1 | 2670
48 | CC1(C)CC(CC(=O)O)C(=O)O1 (centres undefined) | 4100

Row | SMILES | fluorescence intensity
49 | C=CCn1c(SCc2csc(C)n2)nc2scc(-c3ccc(C)o3)c2c1=O | 21100 (active)
50 | CCOC(=O)C1=C(CN2CCc3ccccc32)NC(=O)NC1c1ccc(Cl)cc1 (centres undefined) | 23500 (active)
51 | CC1CCc2c(nc3ncnn3c2Nc2ccc(OC(F)(F)F)cc2)C1 (centres undefined) | 5260
52 | CNN/C(N=Cc1ccc([N+](=O)[O-])s1)=N\S(=O)(=O)c1cc(C)c(Cl)cc1SCc1ccccc1 | 3540
53 | COc1ccc(-c2csc(N3CCN(Cc4ccc5c(c4)OCO5)CC3)n2)cc1 | 23000 (active)
54 | COc1ccc(N2CCN(C(=O)c3cn(C)c4ccc(S(=O)(=O)N5CCOCC5)cc4c3=O)CC2)cc1 | 5270
55 | O=C(NCC12CC3CC(C1)CC(CNC(=O)N1CCCC1)(C3)C2)N1CCCC1 | 16800 (active)
56 | Cc1cc(OC(C)C(=O)NC2CC(C)(C)NC(C)(C)C2)c2c(C)cc(=O)oc2c1 (centres undefined) | 6440
57 | CCCNC(=O)C1(C)CCN1C(=O)C1(c2ccccc2)CC1 (centres undefined) | 3570
58 | Cc1cc2ccccn2c1C(=O)c1cccc(S(=O)(=O)N2CCOCC2)c1 | 4300
59 | COc1ccc(CCn2c(NCCCN3CCOCC3)nc3c2c(=O)[nH]c(=O)n3C)cc1 | 4180
60 | CSc1ccccc1C(=O)Nc1cccc(C(C)=O)c1 | 26700 (active)
61 | CCOc1cnc(-c2c(-c3ccccc3Cl)noc2C)o1 | 2480
62 | CC(=O)Nc1ccc(SCC(=O)NC(=O)c2ccc(Cl)cc2)cc1 | 3220
63 | CCCCNC(=O)c1nc(C2CCN(S(=O)(=O)c3ccc(F)c(F)c3)CC2)oc1-c1cccc(C(F)(F)F)c1 | 5910
64 | O=C(NNc1cc(Cl)ccc1Cl)c1cccnc1Cl | 4240
65 | COc1ccc(-n2ncc3c(N4CCc5ccccc54)ncnc32)cc1 | 22400 (active)
66 | NS(=O)(=O)c1ccc(NS(=O)(=O)/C=C/c2ccccc2)cc1 | 7650
67 | CCOc1ccc(-c2cn(S(=O)(=O)c3cccc4nsnc34)nc2N)cc1 | 4610
68 | O=c1cc(-c2ccccc2)nc(N2CCCCC2)[nH]1 | 6120
69 | CN(C)C(CNC(=O)CCCOc1ccccc1)c1ccco1 (centres undefined) | 22900 (active)
70 | Cc1c(C)c2c(OCC(=O)N[C@@H](C(=O)O)c3ccccc3)cc3c(c2oc1=O)CCC(C)(C)O3 | 6410
71 | CC(C)[C@@H](C(=O)OCC(=O)c1ccc2c(c1)NC(=O)CO2)N1C(=O)c2ccccc2C1=O | 3880
72 | CCc1ccc2ncc(C(=O)c3ccccc3)c(N3CCOCC3)c2c1 | 6180

Row | SMILES | fluorescence intensity
73 | Cc1ccc(Cn2c(=N)c(S(=O)(=O)c3ccc(C)cc3)cc3c(=O)n4ccccc4nc32)cc1 | 4390
74 | NC(Cc1ccc(F)cc1)c1csc(Nc2nncc3ccccc23)n1 (centres undefined) | 3900
75 | O=S(=O)(NCCc1ccncc1)c1ccccc1 | 3020
76 | CC1CCc2c(sc3nc4n(c(=O)c23)CCS4)C1 (centres undefined) | 8310
77 | CCOC(=O)C1=C(CCc2ccccc2)NC(=O)NC1c1ccc2ccccc2c1 (centres undefined) | 3820
78 | C=CCn1c(SCc2c(C)noc2C)nc2sc3c(c2c1=O)CCC(C)C3 (centres undefined) | 2390
79 | Brc1ccc2nc(-c3ccccc3)c(Cc3ccccc3)n2c1 | 6060
80 | O=C(Cc1ccc(Cl)cc1)NCc1nc(-c2ccccc2)no1 | 3500
81 | COc1ccc(NC(=O)C2Cc3c(-c4cccc(NC(C)=O)c4)ccnc3O2)cc1OC (centres undefined) | 3970
82 | O=C(Nc1ccccn1)C1CCN(S(=O)(=O)c2ccc3c(c2)OCCO3)CC1 | 4090
83 | CCOc1cccc(-c2nnc(SCC(=O)NC3CC3)n2C)c1 | 5480
84 | CCOC(=O)c1cnc(-n2nc(C)cc2C)nc1NNc1cc(C)nc(-c2ccccc2)n1 | 7400
85 | COC(=O)c1ccc2nc(-c3ccc(C)cc3)c(Cc3ccc(OC)cc3C)n2c1 | 7150
86 | O=C(/C=C/c1cccs1)c1cc(Cl)ccc1OC(=O)N1CCOCC1 | 2170
87 | COc1ccc(-c2cnc3c(c2)C(=O)N([C@H](C)CO)C[C@@H](C)[C@H](CN(C)Cc2ccccc2)O3)cc1 | 3700
88 | Cn1c(=O)[nH]c(=O)c2c1nc(Br)n2CCCCSc1nc2ccccc2o1 | 24200 (active)
89 | CC(C)CNC(=S)NC(=O)c1ccc(Cl)cc1 | 2350
90 | Cc1cc2nc(-c3ccc(F)cc3)c(Cc3ccsc3)n2c(C)c1Br | 4760
91 | CN(CC1CCCN(CCc2cccc(C(F)(F)F)c2)C1)C(=O)c1ccc2nc[nH]c2c1 (centres undefined) | 5960
92 | CC(C)Oc1ccc(/C=N/NC(=O)c2nnn(-c3nonc3N)c2CN(C)C2CCCCC2)cc1 | 6000
93 | NC(=O)CC(NC(=O)Cc1cccc2ccccc12)c1ccc(NCc2cc(F)ccc2F)c([N+](=O)[O-])c1 (centres undefined) | 4100
94 | CC(=O)c1ccc(N2C(=NC(=O)C(C)C)SC3CS(=O)(=O)CC32)cc1 (centres undefined) | 4490
